Records with an inconclusive call do not appear. Calls of active or inactive are those of the source. Calls come from the whole dose curve; as a rule, active = well fitted inhibition curve with a large enough effect; inconclusive = small, poorly fitted or top-dose-only effect; inactive = flat fitted curve, though single readings scatter.

The values below come from PubChem BioAssay (NCATS).
% is set by controls: 0 for no effect and ±100 for the full control effect; potency is the fitted concentration of half-maximal effect.

For this assay, the system named is MCC-26. In words: qHTS assay to identify novel small-molecules to repurpose for Merkel cell carcinoma treatment (AID 1296009). Note: nearly all actives have a fitted effect of over 60% in size. As to conditions: MCC and control cell lines, CellTiter-Glo viability, 72 h; series mostly up to 46 µM; activity change, negative = cytotoxicity: at the top concentration. An excerpt: MCC is a rare and aggressive neuroendocrine skin cancer with limited treatment options. Approximately 80% of MCCs have the Merkel cell polyomavirus (MCPyV) DNA integrated into the host genome (virus-positive: VP-MCC) and viral oncogenes drive oncogenesis. The remaining MCCs are virus-negative (VN-MCC) and are caused by UV mutagenesis. To identify novel treatments for VP-MCC and/or VN-MCC we screened three VP-MCC cell lines (WAGA, MKL-1, MKL-2), three VN-MCC cell lines (MCC-13, MCC-26, UISO), and four immortalized, non-transformed control cell lines (HaCaT, HEK293T, CRL7250, NIH-3T3) against ~2,400 compounds in the NCGC Pharmaceutical Collection (NPC) and ~1,900 compounds in the Mechanism Interrogation PlatE (MiPE). Using cell viability as a readout (CellTiter-Glo assay) we found both overlapping and distinct drugs that can be repurposed for the treatment of VP-MCC and VN-MCC.
A high-throughput screen was conducted in 1536-well white flat bottom plates (Corning) on a Kalypsys robotic system. Cell lines WAGA, MKL-1, MKL-2, MCC-13, MCC-26, UISO, HaCaT, HEK293T, CRL7250, and NIH-3T3 were screened against 2 small molecule annotated drug libraries NPC and MIPE in dose response (8 and 11 pt. respectively) measuring cell viability after 72 hours of incubation. […] A 1,536 pintool (Kalypsys) was used to transfer 23 nL of compound in DMSO to the 1,536-well assay plates. After 72 hr incubation at 37 degree celsius, 2.5 uL of CellTiter-Glo (Promega) was dispensed into each well using a BiorapTR. Plates were incubated at room temperature for 10 min, transferred to a ViewLux (PerkinElmer) and the luminescence was recorded using an exposure time of 2 seconds. Relative luminescence units (RLUs) were normalized to in-plate controls (no cells as a positive (cytotoxicity) control, DMSO as negative control) and the normalized data was processed using NCATS in-house software.
(In general: In qHTS, concentration-response curves come from the screen itself.)
On to `OC[C@H]1O[C@@H](Oc2cc(O)cc(C=Cc3ccc(O)cc3)c2)[C@H](O)[C@@H](O)[C@H]1O`, for which the “activity change, negative = cytotoxicity” value is -18.6% (inactive). Consider `COC1CCC(N(C(=O)C2CCC(C)CC2)c2cc(C3=CCCCC3)sc2C(=O)O)CC1` (stereo not given), for which the “activity change, negative = cytotoxicity” value is 7.76% (inactive).

In the case of `CCCCCCCCCCCC1=C(O)C(=O)C=C(O)C1=O`, the “activity change, negative = cytotoxicity” value was -1.85% (inactive). Take `CC(=O)O[C@]1(C(C)=O)CC[C@H]2[C@@H]3C=C(Cl)C4=CC(=O)[C@@H]5C[C@@H]5[C@]4(C)[C@H]3CC[C@@]21C`: the “activity change, negative = cytotoxicity” value was -18.2% (inactive). The same measure, in the same setting: as for `CO[C@H]1C[C@@H]2CC[C@@H](C)[C@@](O)(O2)C(=O)C(=O)N2CCCC[C@@H]2C(=O)O[C@H]([C@H](C)C[C@@H]2CC[C@H](OP(C)(C)=O)[C@H](OC)C2)CC(=O)[C@H](C)C=C(C)[C@@H](O)[C@@H](OC)C(=O)[C@H](C)C[C@H](C)C=CC=CC=C1C`, the figure is 0.858% (inactive).

For `N[C@H](CSC(c1ccccc1)(c1ccccc1)c1ccccc1)C(=O)O`, the “activity change, negative = cytotoxicity” value was -3.19% (inactive). The same measure, in the same setting: as for `CC=CCC(C)C(O)C1C(=O)NC(CC)C(=O)N(C)CC(=O)N(C)C(CC(C)C)C(=O)NC(C(C)C)C(=O)N(C)C(CC(C)C)C(=O)NC(C)C(=O)NC(C)C(=O)N(C)C(CC(C)C)C(=O)N(C)C(CC(C)C)C(=O)N(C)C(C(C)C)C(=O)N1C` (stereo not given), the figure is -18.6% (inactive); as for `COCCOC(=O)C1=C(C)NC2=C(C(=O)CC(c3ccccc3OC)C2)C1c1cccc(O)c1` (stereo not given), -3.39% (inactive). In the case of `COc1cc2nc(-c3ccc(N4CCN(C)CC4)cc3)nc(NCCN3CCOCC3)c2cc1OC`, the Potency was 9.35 µM (active). In the case of `CNC1CCC(N(Cc2cccc(-c3ccncc3)c2)C(=O)c2sc3c(F)ccc(F)c3c2Cl)CC1` (stereo not given), the “activity change, negative = cytotoxicity” value was -19.2% (inactive). Take `NC(=O)[C@@H](CCC(F)(F)F)N(Cc1ccc(-c2ncon2)cc1F)S(=O)(=O)c1ccc(Cl)cc1`: the “activity change, negative = cytotoxicity” value was -15% (inactive). On the same count and under the same terms, as for `CC1(C)Cc2c(sc(NC(=S)NC(=O)c3ccccc3)c2C(=O)O)CO1`, the figure is -7.74% (inactive); as for `Nc1ncnc2c1ncn2[C@@H]1O[C@@H](CO)[C@H](O)[C@H]1O`, -4.54% (inactive).

Take `C[C@@H](O)[C@H]1C(=O)N2C(C(=O)O)=C(S[C@@H]3CN[C@H](C(=O)N(C)C)C3)[C@H](C)[C@H]12`: the Potency result is “inactive”. As to `CC(=Cc1ccccc1)C=C1SC(=S)N(CC(=O)O)C1=O`, the “activity change, negative = cytotoxicity” value is -9.68% (inactive). On the same count and under the same terms, the same measure for `CCC(CC)[C@H](NC(C)=O)[C@@H]1[C@H](O)[C@@H](C(=O)O)C[C@@H]1N=C(N)N`: -17.2% (inactive). Consider `O=C(NOCC(O)CO)c1cc(Br)c(F)c(F)c1Nc1ccc(I)cc1F` (stereo not given), for which the “activity change, negative = cytotoxicity” value was -10.1% (inactive).

On to `NS(=O)(=O)c1cccc2c1C(=O)c1cccc(O)c1C2=O`, for which the Potency was 0.833 µM (active). On to `Nc1ncnc2c1nc(Cl)n2[C@@H]1O[C@H](CO)[C@@H](O)[C@@H]1O`, for which the “activity change, negative = cytotoxicity” value was -2.41% (inactive).

For `Cc1cc(OCCCc2c(C(=O)O)n(Cc3cccnc3)c3c(-c4c(COc5ccc(N6CCN([S+](C)(=O)[O-])CC6)cc5)nn(C)c4C)cccc23)cc(C)c1Cl`, the “activity change, negative = cytotoxicity” value was -5.25% (inactive).

As for `CC(=NNC(=S)N1CCC1)c1ccccn1`, the Potency was 0.418 µM (active). In the case of `O=C(CCc1ccc(O)cc1)c1c(O)cc(O)cc1O[C@@H]1O[C@H](CO)[C@H](O)[C@H](O)[C@H]1O`, the “activity change, negative = cytotoxicity” value is -4.63% (inactive). As for `CC(C)NCC(O)COc1cccc2[nH]ccc12` (stereo not given), the “activity change, negative = cytotoxicity” value was -1.98% (inactive).

Consider `Nc1ncnc2ccccc12`, for which the “activity change, negative = cytotoxicity” value is -1.79% (inactive).

Turning to `Cc1ccccc1C(C(=O)NC1CCCCC1)N(C(=O)Cn1ccnc1C)c1cccc(F)c1` (stereo not given), the “activity change, negative = cytotoxicity” value is -5.74% (inactive). For `CC(C)=CC[C@@H](O)C1=CC(=O)c2c(O)ccc(O)c2C1=O`, the “activity change, negative = cytotoxicity” value was -0.0488% (inactive). For `COc1cc(N2CCC(N3CCN(C)CC3)CC2)ccc1Nc1ncc(Cl)c(Nc2ccccc2S(=O)(=O)C(C)C)n1`, the Potency is 5.9 µM (active). On to `C=C1C(=O)OC2C=C(C)CCC=C(C)CCC12` (stereo not given), for which the “activity change, negative = cytotoxicity” value was 0.246% (inactive).

For the compound `N#CC1(c2ccc(NC(=O)c3cccnc3NCc3ccncc3)cc2)CCCC1`, the “activity change, negative = cytotoxicity” value was -9.32% (inactive). Take `CCN(CC)CCOC(=O)c1ccc(N)cc1`: the “activity change, negative = cytotoxicity” value is 6.77% (inactive). Take `O=C1NC(=O)C(=Cc2cccc(C(F)(F)F)c2)S1`: the “activity change, negative = cytotoxicity” value was 0.0739% (inactive). Regarding `CS(=O)(=O)N(Cc1ccco1)CC(O)Cn1c2ccccc2c2ccccc21` (stereo not given), the “activity change, negative = cytotoxicity” value was -4.94% (inactive). `C=CCc1ccc(O)c(-c2ccc(O)c(CC=C)c2)c1`: the “activity change, negative = cytotoxicity” value was -16.2% (inactive). As for `CN[C@@H](C)C(=O)N[C@H]1CN(C(=O)CC(C)C)CC[C@H]2CC[C@@H](C(=O)NC(c3ccccc3)c3ccccc3)N2C1=O`, the “activity change, negative = cytotoxicity” value was 3.68% (inactive). For the compound `CC1(C)CCC2=C(O1)c1ccccc1C(=O)C2=O`, the “activity change, negative = cytotoxicity” value was -0.292% (inactive). For `COc1ccccc1N1CCN(CCCNc2cc(=O)n(C)c(=O)n2C)CC1`, the “activity change, negative = cytotoxicity” value is 8.36% (inactive). Take `COc1ccc2c3c1OC1C[C@@H](O)C=C[C@@]31CCN(C)C2` (stereo not given in full): the “activity change, negative = cytotoxicity” value was 8.15% (inactive). Take `CCN(CC)C(=O)c1ccc(O)c(OC)c1`: the “activity change, negative = cytotoxicity” value was -0.0781% (inactive).

As for `Cc1ccc([C@@H]2O[C@H](CO)[C@@H](O)[C@H](O)[C@@H]2O)cc1Cc1ccc(-c2ccc(F)cc2)s1`, the “activity change, negative = cytotoxicity” value is -11% (inactive).

In the case of `CC(C)(C)c1ccc(C(O)CCCN2CCC(C(O)(c3ccccc3)c3ccccc3)CC2)cc1` (stereo not given), the “activity change, negative = cytotoxicity” value is 4.63% (inactive).
